Experiment [1] in a line: ATG_E_Box_CIS: Attagene CIS-FACTORIAL HepG2 Assay for human Enhancer Box (E-box) (AID 2282936). Particulars: HepG2 E-box cis-reporter transcription, actives raise or lower the signal. The method, boiled down:
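Multiplexed CIS reporter system in transiently transfected HepG2 cells measures native transcription factor activity. Reporter RNA after 24 h exposure is profiled by RT-PCR-capillary electrophoresis.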

Experiment [2] can be described thus: ATG_M_61_CIS: Attagene CIS-FACTORIAL HepG2 Assay for M61 Transcription Factor (Internal Marker) (AID 2282937). Particulars: HepG2 Attagene CIS-FACTORIAL M61 internal marker reporter; actives raise or lower the signal. A digest of the protocol:
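Multiplexed reporter mRNA assay, HepG2 human hepatoma cells, 24 h treatment. Signal: FAM-labelled, HpaI-digested RT-PCR fragments by CE. Fit: bidirectional, baseline DMSO.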

A short description of experiment [3]: ATG_EGR_CIS: Attagene CIS-FACTORIAL HepG2 Assay for human Early Growth Response 1 (EGR1) (AID 2282938). As to conditions: HepG2 Attagene CIS-FACTORIAL EGR reporter mRNA; actives raise or lower the signal. The method, boiled down: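 Multiplexed cis-reporter system in human hepatoma HepG2 cells, transiently transfected. Cells are dosed for 24 h; reporter transcripts are amplified, fluorescently tagged and sized by capillary electrophoresis, with DMSO as negative control.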

Experiment [4] is described as follows: ATG_M_19_CIS: Attagene CIS-FACTORIAL HepG2 Assay for M19 Transcription Factor (Internal Marker) (AID 2282939). Particulars: HepG2 Attagene CIS-FACTORIAL M19 internal marker reporter; actives raise or lower the signal. The method, boiled down: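 HepG2 cells transiently transfected with cis-regulated multiple reporter transcription units were dosed for 24 h; reporter mRNA was quantified by RT-PCR, 6-FAM primer-extension labelling, HpaI digestion and capillary electrophoresis, with bidirectional fitting against DMSO baseline.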

A short description of experiment [5]: ATG_ERE_CIS: Attagene CIS-FACTORIAL HepG2 Assay for Estrogen Response Element (ERE) (AID 2282940). As to conditions: HepG2 ERE cis-reporter, Attagene RNA transcript; actives raise or lower the signal. A digest of the protocol: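 HepG2 cells transiently transfected with cis-promoter-driven multiplexed reporter transcription units report endogenous TF activity. After 24 h compound exposure, reporter mRNA is quantified by RT-PCR with capillary electrophoresis fluorescence; bidirectional fitting versus DMSO baseline.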

Experiment [6] can be described thus: ATG_Ets_CIS: Attagene CIS-FACTORIAL HepG2 Assay for human Erythroblast Transformation Specific (ETS) (AID 2282941). Particulars: HepG2 ETS cis-reporter transcription, actives raise or lower the signal. A digest of the protocol:
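After transient cis-reporter transfection, HepG2 cells receive test chemical for 24 h. Reporter mRNA levels, measured by RT-PCR and capillary electrophoresis fluorescence, are analysed bidirectionally relative to the DMSO baseline.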

In experiment [7] the target is Hepatocyte nuclear factor 3-beta (Homo sapiens) (UniProt Q9Y261). Put plainly: ATG_FoxA2_CIS: Attagene CIS-FACTORIAL HepG2 Assay for human Forkhead box A2 (FOXA2) (AID 2282942). As to conditions: HepG2 cis-reporter transcription factor activity, 24 h; actives raise or lower the signal. The method, boiled down: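 Multiplexed cis-element reporter assay in transiently transfected HepG2. Twenty-four hours post-dosing, RNA was reverse-transcribed, amplified, FAM-labelled, HpaI-digested and separated by CE. Activity gain or loss relative to DMSO.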
Sequence of Hepatocyte nuclear factor 3-beta (Homo sapiens) (Q9Y261 whole entry, looked up): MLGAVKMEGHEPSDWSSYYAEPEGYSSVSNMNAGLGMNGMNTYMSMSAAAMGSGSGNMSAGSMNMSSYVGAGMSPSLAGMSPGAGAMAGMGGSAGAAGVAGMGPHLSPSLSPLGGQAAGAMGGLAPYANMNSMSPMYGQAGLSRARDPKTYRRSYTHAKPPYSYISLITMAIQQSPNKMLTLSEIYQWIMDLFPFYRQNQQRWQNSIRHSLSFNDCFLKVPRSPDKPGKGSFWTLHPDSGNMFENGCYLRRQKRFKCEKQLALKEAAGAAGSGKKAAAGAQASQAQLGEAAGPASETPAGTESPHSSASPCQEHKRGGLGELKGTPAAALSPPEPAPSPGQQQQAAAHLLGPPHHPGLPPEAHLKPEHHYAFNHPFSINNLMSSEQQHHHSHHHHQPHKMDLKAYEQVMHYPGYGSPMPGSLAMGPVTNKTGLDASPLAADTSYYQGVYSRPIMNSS

Experiment [8] can be described thus: ATG_FoxO_CIS: Attagene CIS-FACTORIAL HepG2 Assay for human Forkhead box O (FoxO) (AID 2282943). Particulars: HepG2 Attagene cis-reporter, FoxO element, mRNA; actives raise or lower the signal. A digest of the protocol:
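Values reflect reporter mRNA induction or loss in HepG2 cells 24 h post-dosing, fitted bidirectionally with DMSO as negative control and baseline. Detection used RT-PCR and fluorescence capillary electrophoresis.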

A short description of experiment [9]: ATG_GATA_CIS: Attagene CIS-FACTORIAL HepG2 Assay for human GATA Binding Protein (AID 2282944). As to conditions: HepG2 GATA cis-element reporter, Attagene multiplex mRNA; actives raise or lower the signal. The method, boiled down: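 HepG2 cells transiently transfected with multiplexed cis-element reporter units reflecting endogenous transcription factor activity; reporter mRNA measured after 24 h dosing by RT-PCR, 6-FAM labeling, HpaI digestion and capillary electrophoresis. Bidirectional fitting versus DMSO baseline.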

The nature of experiment [10]: ATG_GLI_CIS: Attagene CIS-FACTORIAL HepG2 Assay for human Zinc Finger Protein GLI1 (AID 2282945). As to conditions: HepG2, Attagene cis-factorial reporter mRNA, GLI element; actives raise or lower the signal. A digest of the protocol: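 HepG2 cells transiently transfected with cis-promoter multiplexed reporter units report endogenous transcription factor activity. After 24 h chemical exposure, reporter mRNA was quantified by RT-PCR, 6-FAM labelling, HpaI digestion and capillary electrophoresis, with bidirectional fitting against DMSO.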

A short description of experiment [11]: ATG_GRE_CIS: Attagene CIS-FACTORIAL HepG2 Assay for human Glucocorticoid Response Elements (GRE) (AID 2282947). Particulars: HepG2 GRE cis-reporter, Attagene multiplex mRNA; actives raise or lower the signal. The method, boiled down: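 Following 24 h chemical exposure of transiently transfected HepG2 cells, total RNA was reverse-transcribed and reporter cDNA amplified, fluorescently labelled and sized by capillary electrophoresis. Signal gain or loss was fitted relative to DMSO vehicle.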

Experiment [12] can be described thus: ATG_ISRE_CIS: Attagene CIS-FACTORIAL HepG2 Assay for human Interferon Regulatory Factor 1 (IRF1) binding to an Interferon-Stimulated Response Element (ISRE) (AID 2282948). Particulars: HepG2 ISRE cis-reporter (Attagene), mRNA transcription readout; actives raise or lower the signal. A digest of the protocol:
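Quantitation relies on labelled RT-PCR fragments separated by capillary electrophoresis. Human HepG2 cells bearing cis-promoter reporter constructs were treated 24 h; DMSO served as baseline for bidirectional fitting.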

Experiment [13] is described as follows: ATG_M_32_CIS: Attagene CIS-FACTORIAL HepG2 Assay for M32 Transcription Factor (Internal Marker) (AID 2282949).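 Note: background control marker of the multiplexed CIS panel rather than a real target.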 Particulars: HepG2 Attagene cis-factorial M32 reporter, mRNA; actives raise or lower the signal. A digest of the protocol:
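HepG2 cells transiently transfected with multiplexed cis-regulated reporter units, dosed 24 h. Reporter mRNA quantified by RT-PCR, 6-FAM labelling, HpaI digestion and capillary electrophoresis; bidirectional fit vs DMSO.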

A short description of experiment [14]: ATG_M_06_CIS: Attagene CIS-FACTORIAL HepG2 Assay for M06 Transcription Factor (Internal Marker) (AID 2282950). Particulars: HepG2 Attagene CIS-FACTORIAL M06 internal marker reporter; actives raise or lower the signal. A digest of the protocol: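 HepG2 cells transiently transfected with cis-regulated multiple reporter transcription units were exposed to chemical for 24 h; reporter mRNA was quantified by RT-PCR, 6-FAM primer labelling, HpaI digestion and capillary electrophoresis, fitted bidirectionally against DMSO.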

In experiment [15] the target is Hepatocyte nuclear factor 6 (Homo sapiens) (UniProt Q9UBC0). Put plainly: ATG_HNF6_CIS: Attagene CIS-FACTORIAL HepG2 Assay for human Hepatocyte Nuclear Factor 6 (HNF6) (AID 2282952). As to conditions: HepG2 Attagene cis-factorial HNF6 reporter transcription; actives raise or lower the signal. A digest of the protocol:
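HepG2 cells transiently transfected with cis-element-driven multiplexed reporter units measuring endogenous transcription factor activity. After 24 h exposure, reporter mRNA quantified by RT-PCR, FAM-labelled fragments and capillary electrophoresis; bidirectional fitting versus DMSO.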

Experiment [16] addresses Heat shock factor protein 1 (Homo sapiens) (UniProt Q00613). Put plainly: ATG_HSE_CIS: Attagene CIS-FACTORIAL HepG2 Assay for human Heat Shock Transcription Factor 1 (HSE) (AID 2282953). Particulars: HepG2 HSE cis-reporter, Attagene RNA transcription; actives raise or lower the signal. A digest of the protocol:
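HepG2 cells transiently transfected with multiple reporter transcription units under cis-regulatory promoter control, measuring endogenous transcription factor activity. After 24 h chemical exposure, reporter mRNA quantified by RT-PCR, fluorescent labelling, HpaI digestion and capillary electrophoresis; bidirectional fit versus DMSO.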

Experiment [17] is described as follows: ATG_MRE_CIS: Attagene CIS-FACTORIAL HepG2 Assay for human Metal Responsive Element (MRE) (AID 2282954). Particulars: HepG2 MRE cis-reporter transcription, Attagene multiplex; actives raise or lower the signal. A digest of the protocol: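 Step one: transfect HepG2 with cis-regulated reporter units. Step two: dose 24 h. Step three: isolate RNA, RT-PCR, 6-FAM label, HpaI digest, capillary electrophoresis. Fit bidirectionally to DMSO.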

Experiment [18] deals with Paired box protein Pax-6 (Homo sapiens) (UniProt P26367). Briefly: ATG_Pax6_CIS: Attagene CIS-FACTORIAL HepG2 Assay for human Paired Box 6 (PAX6) (AID 2282956). Particulars: HepG2 CIS-FACTORIAL PAX6 reporter transcription, RNA readout; actives raise or lower the signal. A digest of the protocol:
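After twenty-four hours of chemical exposure, transfected HepG2 cells are harvested for RNA. Cis-promoter reporter transcripts are amplified, fluorescently labelled and sized by capillary electrophoresis, with gain and loss of signal scored against DMSO.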

A short description of experiment [19]: ATG_PBREM_CIS: Attagene CIS-FACTORIAL HepG2 Assay for human Phenobarbital-responsive Enhancer Module (PBREM) (AID 2282955). Particulars: HepG2 PBREM cis-reporter, Attagene multiplexed transcription; actives raise or lower the signal. The method, boiled down:
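Multiplexed cis-reporter readout in human hepatoma HepG2 cells; PBREM-regulated transcript quantified after 24 h exposure by fluorescent RT-PCR fragment analysis. Signal changes up or down fitted relative to DMSO.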

Experiment [20] deals with Hypoxia-inducible factor 1-alpha (Homo sapiens) (UniProt Q16665). Put plainly: ATG_HIF1a_CIS: Attagene CIS-FACTORIAL HepG2 Assay for human Hypoxia Inducible Factor 1 (HIF1A) (AID 2282951). As to conditions: HepG2 Attagene cis-factorial HIF1a reporter transcription; actives raise or lower the signal. A digest of the protocol:
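Cis-element reporter constructs were transiently transfected into HepG2 cells, which were treated for 24 h; reporter RNA was reverse-transcribed, amplified, labelled and resolved by capillary electrophoresis.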

Values joined by “and” are separate entries in the source; they are usually repeats but may differ in a detail not shown here. Equal entries are not always repeated. Where a structure was tested more than once in an assay, its records may differ in their call. Active and inactive are the calls of the source. Rule for the calls: active = hit-call score of the fitted dose curve at least 0.9, where 1 is the maximum; inactive = score below 0.9.

Sequence of Hepatocyte nuclear factor 6 (Homo sapiens) (Q9UBC0 whole entry, looked up, the tested form may be a part): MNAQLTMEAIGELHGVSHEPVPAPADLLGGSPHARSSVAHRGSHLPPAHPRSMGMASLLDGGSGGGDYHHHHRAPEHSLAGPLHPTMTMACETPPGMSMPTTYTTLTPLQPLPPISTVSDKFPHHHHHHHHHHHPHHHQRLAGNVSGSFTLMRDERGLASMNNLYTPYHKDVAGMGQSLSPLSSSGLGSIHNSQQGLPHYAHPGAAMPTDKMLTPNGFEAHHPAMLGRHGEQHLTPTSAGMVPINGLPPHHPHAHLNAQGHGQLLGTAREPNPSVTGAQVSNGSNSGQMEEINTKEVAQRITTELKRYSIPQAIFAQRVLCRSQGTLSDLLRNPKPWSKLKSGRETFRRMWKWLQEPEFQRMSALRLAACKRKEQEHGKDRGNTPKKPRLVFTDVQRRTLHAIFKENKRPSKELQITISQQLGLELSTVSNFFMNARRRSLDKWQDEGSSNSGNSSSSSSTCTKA
Sequence of Heat shock factor protein 1 (Homo sapiens) (Q00613 whole entry, looked up): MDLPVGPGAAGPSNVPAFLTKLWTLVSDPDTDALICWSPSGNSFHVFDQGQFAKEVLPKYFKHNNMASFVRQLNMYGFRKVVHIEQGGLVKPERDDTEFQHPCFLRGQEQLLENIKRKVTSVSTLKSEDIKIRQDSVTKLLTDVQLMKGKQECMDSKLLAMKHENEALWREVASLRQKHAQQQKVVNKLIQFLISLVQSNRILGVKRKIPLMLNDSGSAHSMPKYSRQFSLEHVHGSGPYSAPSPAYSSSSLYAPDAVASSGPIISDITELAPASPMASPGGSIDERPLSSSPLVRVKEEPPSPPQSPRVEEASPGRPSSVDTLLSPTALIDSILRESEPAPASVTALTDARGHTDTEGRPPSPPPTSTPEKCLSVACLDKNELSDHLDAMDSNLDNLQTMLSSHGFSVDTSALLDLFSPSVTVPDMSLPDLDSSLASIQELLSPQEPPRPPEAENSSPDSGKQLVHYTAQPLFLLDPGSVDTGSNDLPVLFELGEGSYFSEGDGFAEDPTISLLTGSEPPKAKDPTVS
Sequence of Hypoxia-inducible factor 1-alpha (Homo sapiens) (Q16665 whole entry, looked up): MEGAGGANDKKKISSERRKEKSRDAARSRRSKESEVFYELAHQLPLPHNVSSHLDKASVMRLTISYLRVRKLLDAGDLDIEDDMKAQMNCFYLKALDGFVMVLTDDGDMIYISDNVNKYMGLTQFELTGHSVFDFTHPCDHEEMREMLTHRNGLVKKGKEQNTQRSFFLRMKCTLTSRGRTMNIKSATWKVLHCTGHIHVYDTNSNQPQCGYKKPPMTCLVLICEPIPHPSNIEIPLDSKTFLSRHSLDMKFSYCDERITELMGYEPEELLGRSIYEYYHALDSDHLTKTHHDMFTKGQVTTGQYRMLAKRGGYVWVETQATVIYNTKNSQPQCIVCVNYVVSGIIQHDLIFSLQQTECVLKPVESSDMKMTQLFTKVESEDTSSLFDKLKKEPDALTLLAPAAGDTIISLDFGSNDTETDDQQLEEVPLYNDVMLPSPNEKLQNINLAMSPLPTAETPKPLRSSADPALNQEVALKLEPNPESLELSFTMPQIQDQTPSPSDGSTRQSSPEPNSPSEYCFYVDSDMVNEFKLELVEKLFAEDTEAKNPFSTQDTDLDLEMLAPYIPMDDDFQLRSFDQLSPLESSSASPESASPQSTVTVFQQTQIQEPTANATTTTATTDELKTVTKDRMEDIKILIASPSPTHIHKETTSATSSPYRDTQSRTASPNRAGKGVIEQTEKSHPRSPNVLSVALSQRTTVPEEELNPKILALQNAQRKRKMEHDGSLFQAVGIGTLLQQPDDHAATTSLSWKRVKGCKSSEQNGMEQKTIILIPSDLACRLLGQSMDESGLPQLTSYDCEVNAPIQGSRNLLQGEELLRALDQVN
Sequence of Paired box protein Pax-6 (Homo sapiens) (P26367 whole entry, looked up): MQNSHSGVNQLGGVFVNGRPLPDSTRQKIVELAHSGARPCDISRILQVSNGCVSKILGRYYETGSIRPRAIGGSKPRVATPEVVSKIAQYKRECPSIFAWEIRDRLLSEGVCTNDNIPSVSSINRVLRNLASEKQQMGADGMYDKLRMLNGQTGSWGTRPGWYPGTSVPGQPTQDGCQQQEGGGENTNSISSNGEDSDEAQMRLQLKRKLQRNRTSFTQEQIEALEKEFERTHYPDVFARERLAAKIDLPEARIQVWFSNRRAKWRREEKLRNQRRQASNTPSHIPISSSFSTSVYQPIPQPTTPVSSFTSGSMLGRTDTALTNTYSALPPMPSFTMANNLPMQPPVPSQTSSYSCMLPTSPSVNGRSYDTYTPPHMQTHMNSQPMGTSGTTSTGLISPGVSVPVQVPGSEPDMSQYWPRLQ

Turning to `OCC(O)CO`, the outcome in [1], in [2], in experiment [3], in experiment [4], in experiment [5] and in experiment [6] was inactive. The outcome in [7], in experiment [8], in experiment [9], in [10], in [11] and in experiment [12] was inactive. In addition, the molecule was called inactive in [13], in experiment [14], in experiment [15], in experiment [16], in experiment [17] and in experiment [18]. Further, the half-maximal activity concentration (AC50) in experiment [5] is 76.6 µM (active).

Turning to `CCOP(=S)(OCC)SCSC(C)(C)C`, the AC50 is 1.86 µM (active) in experiment [1]; 29.7 µM (active) and 5.91 µM (active) in [5]; 63.5 µM (active) in experiment [12]. Also, the result in experiment [1], in experiment [2], in experiment [3], in [4], in experiment [6] and in [7] was inactive. Also, the call in experiment [8], in experiment [9], in experiment [10], in [12], in experiment [13] and in experiment [14] was inactive. For the same molecule, the outcome in experiment [15], in experiment [16], in experiment [17], in [19] and in experiment [18] was inactive.

On to `O=S(=O)(O)C(F)(F)C(F)(F)C(F)(F)C(F)(F)C(F)(F)C(F)(F)F`, for which the outcome in experiment [1], in experiment [2], in [3], in experiment [4], in experiment [5] and in experiment [6] was inactive. The outcome in experiment [7], in experiment [8], in experiment [9], in experiment [10], in experiment [11] and in experiment [12] was inactive. The molecule was called inactive in experiment [13], in experiment [14], in [20], in experiment [15], in experiment [16] and in experiment [17]. Also, the outcome in experiment [19] and in [18] was inactive. The AC50 in experiment [5] is 100 µM (active) and 150 µM (active).

With `CCNc1nc(NC(C)C)nc(SC)n1`, the outcome in experiment [1], in [2], in [3], in experiment [4], in [6] and in experiment [7] was inactive. The molecule was classed as inactive in experiment [8], in experiment [9], in [10], in [12], in [13] and in [14]. Also, the outcome in experiment [15], in [16], in [17], in experiment [19] and in experiment [18] was inactive.

`CCCCCCCCOC(=O)c1ccccc1C(=O)OCCCCCCCC`: the outcome in [1], in [2], in experiment [3], in [4], in [5] and in experiment [6] was inactive. Moreover, the outcome in [7], in experiment [8], in experiment [9], in [10], in experiment [12] and in experiment [13] was inactive. Moreover, the outcome in experiment [14], in experiment [15], in experiment [16], in [17], in experiment [19] and in [18] was inactive. In addition, the AC50 in experiment [20] was 40.1 µM (active).

On to `CO/C=C(/C(=O)OC)c1ccccc1COc1cccc(C(F)(F)F)n1`, for which the outcome in experiment [1], in [2], in experiment [4], in experiment [5], in experiment [6] and in experiment [7] was inactive. The outcome in [8], in experiment [9], in [10], in [12], in [13] and in [14] was inactive. For the same molecule, the outcome in experiment [15], in experiment [16] and in [19] was inactive. In addition, the AC50 in experiment [3] is 28.8 µM (active); in [17], 44.3 µM (active); in experiment [18], 31.9 µM (active).

The values above are taken from PubChem BioAssay (EPA / NIEHS).
